Screening results (PubChem)
A selection: hits, their analogues and other compounds. The true share with any hit is near 27%.
CYP2C9 act – increases human cytochrome P450 2C9 activity; P11712; recombinant CYP2C9, luciferin-H conversion, luminescence; hits give high values; factor 1 = untreated enzyme, 0 = blocked; activation factor at 5 µM; 1.4% of 96,000 active;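 active = activation factor of 2 or more for CYP2C9 at a 5 µM dose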;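 also: 0 = sulfaphenazole-blocked wells and 1 = vehicle-only wells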
CYP2C19 act – increases human CYP2C19 enzyme activity; recombinant CYP2C19, luciferin-H EGE luminescence; hits give high values; 0 = fully inhibited enzyme, 1 = untreated enzyme; activation factor at 5 µM; 96,000 tested, under 10 active; AID 1025;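 active = activation factor of at least 2 at 5 µM in the primary screen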;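 also: 0 = wells with 2.5 mM tranylcypromine and 1 = vehicle-only wells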
Cav32 inh – human Cav3.2 channel inhibition, primary screen; O95180; Cav3.2-expressing cells, Fluo-4 calcium fluorescence FDSS; hits give low values; B-score at 10 µM; 4% of 100,000 active;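 active = single-dose well whose peak fluorescence ratio is a statistical outlier from its plate by either plate-standardised score or position-corrected B-score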
CYP2C19 inhib – blocks human cytochrome P450 2C19. P33261. CYP2C19 Supersomes, luciferin-H EGE luminescence, 30 min. inhibition, % at 5 µM. 21% of 96,000 active;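 active = CYP2C19 inhibition above a set limit at 5 µM in the primary screen, cut at about 50% in these data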;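 also: plate controls were negative control wells for no effect and 2.5 mM tranylcypromine positive control for full effect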
CYP2C9 inh – inhibitors of human CYP2C9; 20% of 96,000 active; CYP2C9 Supersomes, luciferin-H conversion, luminescence; AID 777; inhibition, % at 5 µM; P11712;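 active = blocking of liver enzyme CYP2C9 beyond about 50% at 5 µM, limit read from the data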
Numbers without * were called inactive; . = no result shown.

SMILES	CYP2C9 act	CYP2C19 act	Cav32 inh	CYP2C19 inhib	CYP2C9 inh
O=C(NCc1cccs1)[C@@H]1CSC2c3ccccc3C(=O)N21 (stereo partly specified)	0.3	0.2	-0.326	75.2*	71.7*
CCOc1ccc2c(c1)c1nnc(SCC3CCCO3)nc1n2C (stereo unspecified)	0.5	0.5	1.51	47.1	47.5
NC(=O)c1oc2ccccc2c1NC(=O)c1ccccc1	3.8*	0.8	0.867	21.7	-280.2
CC1CCN(C(=O)C2(NC(=O)Nc3cccc(F)c3)CCCCC2)CC1	.	.	-0.491	.	.
CC(C)(C)c1ccc(C(=O)NNc2cc(N3CCCCC3)nc(N3CCCCC3)n2)cc1	0.4	0.9	-8.32*	14.6	60.7*
Clc1cccc(COn2c(-c3ccc(Cl)cc3Cl)nc3ncccc32)c1	0.1	0.1	-4.08*	93.5*	91.2*
CC1CCCCN1CCNC(=O)CN1C(=O)COc2ccccc21 (stereo unspecified)	1.1	1.1	0.162	-7.5	-7.6
O=C1N(c2ccccc2)C2CS(=O)(=O)CC2N1c1ccc(Br)cc1 (stereo unspecified)	0.8	0.8	-2.4*	15.1	22.7
C=CCn1c(=O)c2ccccc2n2c(SCc3csc(-c4ccccc4)n3)nnc12	0.7	0.7	0.476	29.4	25.3
C=CCc1c(C)nc(N)[nH]c1=O	.	.	1.71	.	.
Cc1nc(NC(=O)CN(C)S(=O)(=O)c2ccc(Br)cc2)sc1C	0.3	0.1	-5.82*	94.1*	67.1*
Cc1cc(C)nc(N2CCCC(C(=O)NCCc3cccc(F)c3)C2)n1 (stereo unspecified)	1.6	0.6	-0.265	39.2	-64.0
O=C(Nc1ccc(F)cc1)c1sccc1SCc1cccc(C(F)(F)F)c1	0.4	0.6	-1.99	36.4	64.7*
COc1ccccc1NC(=O)C1CCCCC1	1.6	0.9	0.075	6.5	-64.3
O=C(Cn1cnc2c(nnn2Cc2ccc(F)cc2)c1=O)NCc1ccco1	.	.	-4.2*	.	.
O=C(COc1ccc(S(=O)(=O)N2CCOCC2)cc1)Nc1ccc(Cl)c(C(F)(F)F)c1	0.5	0.8	-5.46*	23.5	53.1*
CCS(=O)(=O)N1Cc2ccccc2CC1C(=O)NCC12CC3CC(CC(C3)C1)C2 (stereo unspecified)	0.3	0.1	-3.05	91.5*	68.0*
CCc1cccc(CC)c1N(COC)C(=O)Cn1c(C(C)O)nc2ccccc21 (stereo unspecified)	0.9	0.9	-0.926	6.3	5.7
O=C(CSc1cn(CCNC(=O)c2ccccc2)c2ccccc12)NCc1ccco1	0	0	-1.16	99.0*	97.2*
Cc1ccc(-n2c3c(c(=O)[nH]c2=O)C(C(F)(F)F)(C(F)(F)F)NC(=O)N3)cc1	1	1.1	1.3	-8.7	1.3
Cc1ccc(/C=N/NC(=O)c2cccs2)cc1[N+](=O)[O-]	0.6	0.8	.	15.0	38.3
O=C(/C=C/c1ccco1)NC(=S)Nc1cccc(-c2nc3ccccc3o2)c1	0.6	0.9	.	12.6	39.1
O=c1[nH]c2cc3c(cc2cc1CN(Cc1cccs1)Cc1nnnn1Cc1ccco1)OCCO3	0.7	0.7	0.157	26.8	32.1
CC(=O)C1=C(O)C(=O)N(C)C1c1ccccc1F (stereo unspecified)	1	1	1.54	-0.1	4.3
Cc1cc(C(=O)Nc2nnc(C(F)(F)F)s2)no1	0.5	0.8	1.38	17.5	53.9*
SMILES	CYP2C9 act	CYP2C19 act	Cav32 inh	CYP2C19 inhib	CYP2C9 inh
CC1=C(C(=O)N(C)C)C(c2cccs2)NC(=O)N1 (stereo unspecified)	.	.	-0.75	.	.
COc1ccc(NS(=O)(=O)c2ccc(SC)cc2)cc1	0	0	-2.26	100.0*	96.1*
Cc1cccc(-n2c(SCC(=O)Nc3ccc4c(c3)OCO4)nnc2-c2ccoc2C)c1	0.9	1	-0.137	1.4	8.5
Cc1c(C(=O)NC(C)CN2CCCCC2)oc2ccccc12 (stereo unspecified)	1	1	0.563	3.0	-2.5
CSc1nc(NCc2ccco2)c2ccccc2n1	0.4	0.4	-1.53	64.4*	63.5*
Cc1sc(NC(=O)c2ccco2)c(C(c2cccnc2)N2CCN(C)CC2)c1C (stereo unspecified)	0.8	0.9	1.07	8.6	22.8
OCC(O)C(O)C(O)C(O)C1NCCS1 (stereo unspecified)	1	1.1	1.06	-9.6	-4.7
COc1ccc(NCc2ccc(OC)c(OC)c2)cc1	0.9	0.3	0.91	72.8*	13.7
Cc1ccc(S(=O)(=O)N(C)c2ccccc2)cc1	1.6	0.1	0.554	94.4*	-64.7
O=C(Cn1c(=O)n(-c2ccc(F)cc2)c(=O)c2sccc21)N1CCCC1	1.1	1.1	1.31	-6.1	-13.9
COc1ccc(C2CC(=O)N3CN(Cc4ccco4)CSC3=C2C#N)cc1 (stereo unspecified)	0.8	0.9	0.295	8.8	20.4
COC(=O)c1cc2oc(C)cc2n1CC(=O)Nc1cc(C)cc(C)c1	1	1.1	-0.75	-11.4	3.9
CC(C)c1ccc(N2CCN(C(=O)c3ccccc3NC(=O)/C=C\C(=O)O)CC2)cc1	1	1	0.0711	-4.8	1.3
O=S(=O)(c1cccc(Cl)c1Cl)N1CCCCC1	2.7*	0.2	-3.7	83.2*	-169.8
COc1ccc(S(=O)(=O)NCC(=O)N(CC(=O)NCC2CCCO2)c2c(C)cccc2C)cc1 (stereo unspecified)	0.3	0.8	0.00181	19.5	67.8*
COc1ccccc1-c1c(C#N)c(SCC(=O)N2CCCC2)nc(C)c1C(N)=O	1	1.1	0.96	-7.1	2.0
CC(=O)NC12CC3CC(C1)CC(C(=O)OCC(=O)Nc1ncc(Cl)cc1Cl)(C3)C2	.	.	-0.119	.	.
COCCNC(=O)c1ccc(CN2CCOCC2)cc1	.	.	0.153	.	.
COC(=O)C1=C(O)C(C(=O)OC)C(c2ccc(C)cc2)C(C#N)(C#N)C1c1ccc(C)cc1 (stereo unspecified)	.	.	-5.55*	.	.
O=C(Nc1nc2c(s1)COc1ccccc1-2)c1cccs1	0.4	0.6	-2.22	36.2	62.8*
COc1cc(/C=N/NC(=O)CCn2c3ccccc3c3ccccc32)ccc1O	0.3	0.4	0.84	60.4*	65.2*
Cc1cccn2c(=O)c3cc(C(N)=S)c(=N)n(CCCOC(C)C)c3nc12	0.6	0.1	-1.1	86.2*	36.2
COC(=O)CCCC1=CC2=C(c3ccccc3)C(=O)C(C)(OC(=O)C3CCCC3)C(=O)C2=CN1CCc1c[nH]c2ccccc12 (stereo unspecified)	.	.	1.31	.	.
CC(C)(C)C1CCc2onc(C(=O)NC3CCCC3)c2C1 (stereo unspecified)	0.9	0.8	-1.7	20.7	10.8
CC1=NN(c2nc(-c3ccc(Cl)cc3)cs2)C(=O)C1	0.4	1.1	-0.976	-8.2	59.5*
O=C(NC(NCC1CCCO1)C(Cl)(Cl)Cl)c1cccc2ccccc12 (stereo unspecified)	0.7	0.9	-5*	8.4	30.4
CCC(CC)c1nnc(NC(=O)CN2C(=O)C3C4C=CC(C4)C3C2=O)s1 (stereo unspecified)	0.6	1	-0.687	4.4	41.1
